Among the data in PubChem BioAssay (EPA / NIEHS) are outcome and AC50 values, retold here.

Activity calls are given as the source filed them. The calls were made as follows: active = hit-call score of the fitted dose curve at least 0.9, where 1 is the maximum; inactive = score below 0.9.

As a reminder, the AC50 is the midpoint of the concentration-response curve, whichever way the signal moves.

The assay is described as follows: ATG_PPRE_CIS: Attagene CIS-FACTORIAL HepG2 Assay for human Peroxisome Proliferator-activated Response Element (PPRE) (AID 2282958). Conditions: HepG2 PPRE cis-element reporter, Attagene transcription factor profiling; actives raise or lower the signal. Here is the method:
ATG_CIS is a cell-based, multiplexed-readout assay that uses HepG2, a human liver cell line, with measurements taken at 24 hours after chemical dosing in a 24-well plate.ATG_PPRE_CIS is one of 52 assay component(s) measured or calculated from the ATG_CIS assay. It is designed to make measurements of mRNA induction, a form of inducible reporter, as detected with fluorescence intensity signals by Reverse transcription polymerase chain reaction (RT-PCR) and Capillary electrophoresis technology.Data from the assay component ATG_PPRE_CIS was analyzed into 1 assay endpoint. This assay endpoint, ATG_PPRE_CIS, was analyzed with bidirectional fitting relative to DMSO as the negative control and baseline of activity. Using a type of inducible reporter, measures of mRNA for gain or loss-of-signal activity can be used to understand the reporter gene at the transcription factor-level as they relate to the gene PPARA and PPARD and PPARG. Furthermore, this assay endpoint can be referred to as a primary readout, because this assay has produced multiple assay endpoints where this one serves a reporter gene function. To generalize the intended target to other relatable targets, this assay endpoint is annotated to the nuclear receptor intended target family, where the subfamily is non-steroidal.
Human liver HepG2 cells are transiently transfected with multiple reporter transcription units (MRTUs) in 6-well plates using FuGene 6 reagent (Roche; 3 ml FuGene/1 mg DNA). The MRTU constructs are regulated by a cis-regulating element (promoter). […] A major difference between the CIS and TRANS system is that in CIS activities of endogenous TFs are measured, whereas the TRANS assay evaluates changes in activities of exogenous, chimeric NR-Gal4 proteins. […] At the end of 24 hour incubation, total RNA was isolated using TriZol reagent (Invitrogen). The isolated RNA is then reverse-transcribed using oligo(dT) primer and Mo-MLV reverse transcriptase (Invitrogen) with DNAse I (Ambion) treatment for 30 min. The one-tenth of the produced cDNA was amplified by PCR using Taq DNA polymerase (Invitrogen) and two reporter sequence-specific primers. The PCR products were fluorescently labeled by primer extension with 6-arboxyfluorescein (6-FAM) 5'-labeled reporter sequence-specific primer (2 min at 95 C, 20 s at 68 C and 10 min at 72 C) and these products were digested with 5U of HpaI (New England Biolabs) for 2h at 37 C. The fragments were purified using Qiaquick PCR columns (Qiagen), analyzed on an ABI 3130xL genetic analyzer (Applied Biosystems) with peak positions identified by using a set of X-rhodamine (ROX)-labeled MapMarker1000 molecular weight standards (BioVentures). The raw capillary electrophoresis data was processed using Attagraph software (Attagene).
Take `Cc1noc(NS(=O)(=O)c2ccc(N)cc2)c1C`: the result was inactive.
On the same count and under the same terms, to `CCC1COC(=O)O1` (stereo not given) belongs “inactive”.
For `C=CC(=O)OCCCCCCCC(C)C`, the concentration at half-maximal activity (AC50) is 71.1 µM (active).
As to `CCOB(OCC)OCC`, the result was inactive.
As to `CCCCCCCCCCCC(C)=O`, the AC50 is 159 µM (active).
Take `C=CC(C)(O)CC/C=C(\C)CC` (stereo not given): the molecule was called inactive.
The same measure, in the same setting: then `Cc1c[nH]c(=O)[nH]c1=O`, with “inactive”.
With `Oc1ccc(/C=C/c2cc(O)cc(O)c2)cc1`, the AC50 was 100 µM (active).
For `CCCCOCCOCCOC(C)=O`, the outcome was inactive.
Same read-out and setting: to `O=S(=O)(O)c1ccc(Nc2nc(Nc3ccc(C=Cc4ccc(Nc5nc(Nc6ccc(S(=O)(=O)O)cc6)nc(N(CCO)CCO)n5)cc4S(=O)(=O)O)c(S(=O)(=O)O)c3)nc(N(CCO)CCO)n2)cc1` belongs “inactive”; to `CC1C(C)(C)C2=C(C(=O)CCC2)C1(C)C` (stereo not given), “inactive”.
Same read-out and setting: then `CCC(C)(O)CCCC(C)C` (stereo not given), with “inactive”.
For `O=C(Cl)c1ccc(C(=O)Cl)cc1`, the call was inactive.
Still for that read-out and setting: then `CC(=O)OCc1ccccc1`, with “inactive”; and `Nc1ccnc(=O)[nH]1`, with “inactive”.
As for `Cc1cc(=O)[nH]c(=O)[nH]1`, the molecule was classed as inactive.
Same read-out and setting: to `CCCCCCCCCCCCCc1ccccc1` belongs “inactive”; to `CC(=O)OC1CCCCC1`, “inactive”; to `CC(CCC(=O)O)(c1ccc(O)cc1)c1ccc(O)cc1`, “inactive”.
The same measure, in the same setting: then `Cc1c(C(=O)c2c[nH]n(C)c2=O)ccc(S(C)(=O)=O)c1C1=NOCC1`, with “inactive”; and `CCCCOC(=O)CCC(C)=O`, with “inactive”.
On the same count and under the same terms, to `CC(C)c1cccc(C(C)C)c1N` belongs “inactive”; to `COC(=O)c1ccccc1C`, “inactive”.
As for `Cc1ccccc1CCO`, the result was inactive.
Same read-out and setting: then `CC1(C)CC(O)CC(C)(C)N1[O]`, with “inactive”; and `CO[Si](CCCS)(OC)OC`, with “inactive”; and `CC(C)COC(=O)CC(C(=O)OCC(C)C)S(=O)(=O)O` (stereo not given), with “inactive”.
In the case of `N#Cc1ccc(C(c2ccc(C#N)cc2)n2cncn2)cc1`, the molecule was called inactive.
Still for that read-out and setting: then `CC(=O)CCC=C(C)C`, with “inactive”; and `C=Cc1ccc(OC(C)=O)cc1`, with “inactive”.
The same measure, in the same setting: to `CCC1(C)C(=O)N(Cl)C(=O)N1Cl` (stereo not given) belongs “inactive”; to `CCC(C)C(=O)OCCc1ccccc1` (stereo not given), “inactive”.
On the same count and under the same terms, then `CC1CCC(C(C)(C)S)C(=O)C1` (stereo not given), with “inactive”; and `CCCCC(C=O)CC` (stereo not given), with “inactive”.
On to `Cc1ccc2c(c1)CCCN2`, for which the outcome was inactive.
As to `Nc1ccc(O)c([N+](=O)[O-])c1`, the outcome was inactive.
The same measure, in the same setting: then `CCOC(=O)[C@H](O)[C@@H](O)C(=O)OCC`, with “inactive”.
Same read-out and setting: then `CCNc1nc(NC(C)(C)C)nc(OC)n1`, with “inactive”; and `CCc1cccc(C)c1N`, with “inactive”; and `C1CCSC1`, with “inactive”.
